# Source: PubChem (National Center for Advancing Translational Sciences (NCATS))
# Rows were chosen to be rich in hits. Some 11% of all compounds tested hit in one or more screens of this group.
# L3MBTL1 inh = inhibitors of human L3MBTL1; Q9Y468; AlphaScreen L3MBTL1–H3K9me1 peptide binding; Potency, µM (top dose mostly 57.1 µM), inactives show at the highest dose activity, negative = inhibition, hits mostly inhibitors; hit rate 0.66% among 230,000; AID 485360; further: on the % scale 0 is the no-effect control and ±100 the full control effect; nearly all actives have a fitted effect of over 60% in size
#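 First, the protein-peptide complex forms for 30 min at room temperature (L3MBTL1 50 nM, biotinylated H3K9me1 peptide 75 nM). Next, compounds are pin-transferred and incubated 30 min. Finally, AlphaScreen beads are added and read after 30 min.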
# JMJD2A Tudor inh = inhibitors of human JMJD2A Tudor domain. AlphaScreen JMJD2A-Tudor / H3K4me3 peptide binding. Potency, µM (titrated, usually from 114 µM), inactives show top-dose activity change, negative = inhibition, actives largely listed as inhibitors. hit rate 4.4% among 390,000. AID 504339; further: on the % scale 0 is the no-effect control and ±100 the full control effect; nearly all actives have a fitted effect of over 50% in size
# BAZ2B block = blocks human BAZ2B; hit rate 4.4% among 360,000; Potency, µM (series often up to 114 µM), inactives show top-dose activity change, negative = inhibition, usual class: inhibitors; AlphaScreen BAZ2B-H3K14Ac peptide displacement; Q9UIF8; further: on the % scale 0 is the no-effect control and ±100 the full control effect; nearly all actives have a fitted effect of over 60% in size
# Target sequence (Q9UIF8 whole entry, looked up): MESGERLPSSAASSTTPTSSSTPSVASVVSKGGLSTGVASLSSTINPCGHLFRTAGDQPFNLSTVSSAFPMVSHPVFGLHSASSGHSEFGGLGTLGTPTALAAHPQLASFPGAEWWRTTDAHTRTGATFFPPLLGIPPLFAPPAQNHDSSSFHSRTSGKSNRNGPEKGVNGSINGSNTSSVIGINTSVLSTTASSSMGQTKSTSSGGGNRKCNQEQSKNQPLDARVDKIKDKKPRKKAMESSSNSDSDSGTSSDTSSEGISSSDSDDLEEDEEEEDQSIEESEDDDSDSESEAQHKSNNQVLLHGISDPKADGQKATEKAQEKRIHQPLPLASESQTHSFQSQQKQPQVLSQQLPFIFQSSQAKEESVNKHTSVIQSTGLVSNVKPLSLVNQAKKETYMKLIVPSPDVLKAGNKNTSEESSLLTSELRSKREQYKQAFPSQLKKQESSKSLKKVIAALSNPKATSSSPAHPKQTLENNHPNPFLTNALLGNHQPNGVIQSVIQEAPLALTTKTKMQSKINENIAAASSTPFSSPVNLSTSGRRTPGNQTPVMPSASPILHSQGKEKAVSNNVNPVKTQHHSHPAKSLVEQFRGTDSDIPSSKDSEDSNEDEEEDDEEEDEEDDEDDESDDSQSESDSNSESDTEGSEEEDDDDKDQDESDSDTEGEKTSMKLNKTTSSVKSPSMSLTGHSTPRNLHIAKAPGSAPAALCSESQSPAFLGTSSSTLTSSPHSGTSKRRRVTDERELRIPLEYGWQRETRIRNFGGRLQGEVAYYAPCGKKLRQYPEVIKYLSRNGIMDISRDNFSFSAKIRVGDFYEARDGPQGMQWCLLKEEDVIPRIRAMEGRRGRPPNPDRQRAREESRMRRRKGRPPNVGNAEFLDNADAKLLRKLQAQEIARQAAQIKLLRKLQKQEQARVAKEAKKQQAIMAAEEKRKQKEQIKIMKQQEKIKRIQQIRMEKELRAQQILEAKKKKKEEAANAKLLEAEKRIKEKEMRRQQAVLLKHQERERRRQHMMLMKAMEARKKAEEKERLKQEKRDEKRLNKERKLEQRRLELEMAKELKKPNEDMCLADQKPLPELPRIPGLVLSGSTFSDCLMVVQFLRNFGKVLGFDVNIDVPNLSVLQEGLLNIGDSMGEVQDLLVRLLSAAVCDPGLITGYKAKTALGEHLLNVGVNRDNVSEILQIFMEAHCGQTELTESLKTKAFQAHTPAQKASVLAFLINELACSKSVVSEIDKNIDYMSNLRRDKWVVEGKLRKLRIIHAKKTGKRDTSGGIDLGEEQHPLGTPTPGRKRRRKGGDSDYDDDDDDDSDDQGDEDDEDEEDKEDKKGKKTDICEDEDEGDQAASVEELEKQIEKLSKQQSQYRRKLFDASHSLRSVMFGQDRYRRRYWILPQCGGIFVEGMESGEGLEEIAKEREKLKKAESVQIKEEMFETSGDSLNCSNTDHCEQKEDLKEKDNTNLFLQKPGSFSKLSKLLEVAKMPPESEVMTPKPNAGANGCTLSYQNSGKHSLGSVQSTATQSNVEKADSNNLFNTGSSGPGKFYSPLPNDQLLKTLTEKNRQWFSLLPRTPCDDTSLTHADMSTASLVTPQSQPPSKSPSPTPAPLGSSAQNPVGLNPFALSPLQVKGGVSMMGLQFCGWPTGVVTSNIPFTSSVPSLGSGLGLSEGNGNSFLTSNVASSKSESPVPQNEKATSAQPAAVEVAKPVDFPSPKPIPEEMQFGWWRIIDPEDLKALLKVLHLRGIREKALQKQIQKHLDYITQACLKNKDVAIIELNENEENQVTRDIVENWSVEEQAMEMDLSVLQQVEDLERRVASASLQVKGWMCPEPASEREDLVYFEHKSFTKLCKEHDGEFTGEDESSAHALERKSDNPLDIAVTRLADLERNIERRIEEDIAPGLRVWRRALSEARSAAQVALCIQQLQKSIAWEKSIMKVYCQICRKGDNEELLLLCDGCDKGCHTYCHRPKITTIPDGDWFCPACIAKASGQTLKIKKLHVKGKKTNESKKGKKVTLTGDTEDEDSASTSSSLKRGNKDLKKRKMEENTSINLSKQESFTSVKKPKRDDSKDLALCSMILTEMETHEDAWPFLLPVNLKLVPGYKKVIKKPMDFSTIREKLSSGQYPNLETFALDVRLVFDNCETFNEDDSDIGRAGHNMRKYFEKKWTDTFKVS
#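 AlphaScreen luminescence quantifies BAZ2B engagement of H3K14Ac peptide; the protein and biotinylated peptide are both at 50 nM final, buffer PBS pH 7.4 with 0.01% Tween-20, all steps at room temperature.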
# HP1b binding inh = HP1-beta chromodomain-methylated histone interaction inhibition; Potency, µM (doses to about 114 µM), for inactives: at the top dose activity change, negative = inhibition, hits mostly inhibitors; hit rate 0.56% among 390,000; AlphaScreen HP1-beta / biotin-H3K9me3 peptide binding; P83916; further: nearly all actives have a fitted effect of over 70% in size
#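 Compound inhibition of the preformed complex between 50 nM HP1-beta and 50 nM biotinylated H3K9me3 peptide was read by AlphaScreen. Buffer was PBS pH 7.4 with 0.01% Tween-20. Incubations ran 30 min at room temperature, with 10 ug/mL donor/acceptor beads.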
# G9a block = blocks human histone lysine methyltransferase G9a; Q96KQ7; G9a H3K9 monomethylation, AlphaScreen, 2 h; Potency, µM (series often up to 102 µM), for inactives: top-dose activity, negative = inhibition, usual class: inhibitors; hit rate 8.8% among 350,000; AID 504332; further: on the % scale 0 is the no-effect control and ±100 the full control effect; nearly all actives have a fitted effect of over 75% in size
#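 Signal arises when biotinylated H3K9 peptide, once monomethylated, bridges streptavidin donor and antibody-captured acceptor beads. Enzyme at 20 nM was preincubated 15 min with test compounds; peptide 500 nM and SAM 20 uM then reacted for 2 h.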
# * = called active by the depositor; ? = inconclusive; . = no result given; ! = not confirmed by another sample; [ ] = another dose, or the depositor's remark. The call rests on the fitted dose curve; in most records, active means well fitted inhibition curve with a large enough effect; inconclusive means small, poorly fitted or top-dose-only effect; inactive means no such curve, though single readings can be large or run the other way. Potency means the concentration at half of the fitted maximal effect.
SMILES,L3MBTL1 inh,JMJD2A Tudor inh,BAZ2B block,HP1b binding inh,G9a block
CCc1nc(N2CCN(C(C)=O)CC2)c2c3c(sc2n1)CC(C(C)(C)C)CC3 (configuration not stated),1.1%,?,-2.3%,-16.6%,-20.1%
CCOc1ccc(C2C(C(=O)c3ccco3)=C(O)C(=O)N2CCN2CCOCC2)cc1 (configuration not stated),.,-28.3%,-34.7%,16.9%,?
O=C1/C(=C/c2ccccc2Cl)SC(=S)N1CCCC(=O)N(CCO)c1ccccc1,.,8.91µM*,3.16µM*,-23.3%,20µM*
CCOC(=O)c1c(-c2ccc(F)cc2)csc1NC(=O)CCN1CCOCC1,-10.0%,1.78µM*,39.8µM*,?,8.91µM*
Cc1cccc(NC(=O)C2CC(=O)n3cnnc3S2)c1 (configuration not stated),.,35.5µM*,?,-46.3%,?
CCCOCC(O)CCc1n[nH]c(=S)n1-c1ccccc1 (configuration not stated),13.7%,50.1µM*,-4.1%,25.0%,.
COC(C(=O)C(O)C(C)O)C1Cc2cc3cc(OC4CC(OC5CC(O)C(O)C(C)O5)C(O)C(C)O4)c(C)c(O)c3c(O)c2C(=O)C1OC1CC(OC2CC(OC3CC(C)(O)C(O)C(C)O3)C(O)C(C)O2)C(O)C(C)O1 (configuration not stated),.,.,.,.,-29.0%[12.7 µM]
Cc1ccc(CN2CCN(C3CCN(S(=O)(=O)N(C)C)CC3)C(=O)C2=O)cc1,.,-13.0%,-5.8%,17.7%,-8.7%[59 µM]
Cc1cc(C)cc(N2C(=O)CSC23C(=O)N(CC(=O)NC2CCCCC2)c2ccccc23)c1 (configuration not stated),.,-29.8%,6.0%[57.1 µM],17.0%,-27.5%[59 µM]
Cc1ccc(NC(=O)C2CCCN(S(=O)(=O)c3c(C)n[nH]c3C)C2)c(C)c1 (configuration not stated),.,0.7%,.,38.9%,0.8%[59 µM]
CCOc1ccc(C2C3=C(CCCC3=O)Nc3ccc4ncccc4c32)cc1 (configuration not stated),.,-22.1%,-15.5%,38.3%,.
CCOc1ccc2c(c1)C(C)=CC(C)(C)N2,-12.5%,?,50.1µM*,-7.1%,8.91µM*!
Cc1oc2ncn(CC(C)C)c(=O)c2c1C(=O)NCCCN1CCC(C)CC1,.,-17.5%,12.2%[57.1 µM],16.8%,-30.5%[59 µM]
O=C(Nc1ccc(F)cc1C(F)(F)F)C1CCN(c2ncccn2)CC1,.,-10.1%,-7.7%,35.9%,-24.4%[59 µM]
CC(=O)Nc1nc(C)c(-c2csc(Nc3ccccn3)n2)s1,-9.6%,-14.7%,?,18.2%,-32.2%
CCOC(=O)N1CCc2c(sc(NCc3sccc3C)c2C(=O)Nc2cc(Cl)ccc2OC)C1,.,?,-36.3%,-23.7%,3.55µM*
NS(=O)(=O)c1ccc(NC(=O)CN2CCCN(S(=O)(=O)c3ccc(F)cc3)CC2)cc1,.,6.2%,11.6%,42.3%,-36.7%
O=[N+]([O-])c1ccccc1/C=N/N1CCN(c2ccc(Cl)cc2)CC1,?,?,14.1µM*,?,17.8µM*
CNC(=S)NCCc1cc2c(OC)ccc(OC)c2[nH]c1=O,.,17.8µM*,.,7.6%,?
COc1ccc(-n2c(SCC(=O)Nc3ccc(C(=O)O)cc3)nnc2-c2cccs2)cc1,4.1%,79.4µM*,-2.7%,29.7%,?
CC1CCCCC12NC(=S)N(c1ccccc1)N2 (configuration not stated),7.3%,11.2µM*,-15.2%,?,.
CC(C)(C)NC(=O)COc1ccc(CNCCc2ccccc2)cc1,8.5%,-4.3%,-16.6%,32.2%,16.7%[12.7 µM]
CCOc1ccc2c(c1)[nH]c(=S)n2C,4.0%,56.2µM*,-14.6%,-33.7%,7.94µM*
CCCCN(CC)CCCNC(=S)Nc1ccc2nc(N3CCN(C)CC3)cc(C)c2c1,.,-17.3%,-24.7%,18.4%,39.8µM*
COc1cccc(CN2CCc3ccc(NC(=O)CCc4ccc(C)cc4)cc3C2)c1O,.,-24.4%,?,11.5%,39.8µM*
CCc1ccc(OCCOCC(O)CNC(C)(C)C)cc1 (configuration not stated),11.8%,-24.8%[57.1 µM],7.0%,?,4.3%
CC(=O)N1CCN(c2ccc(Nc3ncnc4c3oc3ccccc34)cc2)CC1,-13.2%,-27.1%,?,2.9%,?
COc1ccc(C2C=C(c3ccccc3)Nc3nc(CCCO)nn32)cc1 (configuration not stated),1.8%,-25.0%,5.5%,26.1%,?
